HP1b binding inh – blocks HP1-beta chromodomain binding to methylated histone tails; P83916; AlphaScreen HP1-beta / biotin-H3K9me3 peptide binding; Potency, µM (highest dose often 114 µM), most hits filed as inhibitors; 0.56% of 390,000 active; note: nearly all actives have a fitted effect of over 70% in size
Target sequence (P83916 whole entry, looked up): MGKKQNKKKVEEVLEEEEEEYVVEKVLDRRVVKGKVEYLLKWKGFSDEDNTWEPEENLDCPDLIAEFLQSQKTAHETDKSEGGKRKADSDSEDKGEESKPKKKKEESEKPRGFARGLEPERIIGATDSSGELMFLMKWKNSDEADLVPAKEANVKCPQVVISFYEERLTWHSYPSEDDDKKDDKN
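AlphaScreen: HP1-beta (50 nM) preformed 30 min with biotin-H3(1-18)K9me3 peptide (50 nM) in PBS pH 7.4, 0.01% Tween-20. Compound added for 30 min at RT, then streptavidin donor/nickel chelate acceptor beads (10 ug/mL) for 30 min.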
Six1-Eya2 blk – Six1/Eya2 interaction inhibition; activity change, % (no concentration beside the values); 0.56% of 360,000 active; AlphaScreen GST-Six1/His-Eya2 binding, biochemical; active compounds read low; Q15475+O00167; in the data active = activity change below about -65%; inconclusive = mostly about -30% to -63%
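Homogeneous AlphaScreen proximity assay pairing GST-Six1 with His-tagged Eya2 (added as 5X mix: 250 nM and 500 nM) in 50 mM Tris pH 8.0, 300 mM NaCl, 1 mM TCEP. Glutathione donor and nickel acceptor beads; 1 h, 37 °C, dark.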
TDP1 inh – blocks human tyrosyl-DNA phosphodiesterase 1; recombinant TDP1, AlphaScreen DNA substrate cleavage; AID 485290; 0.28% of 350,000 active; Potency, µM (doses to about 130 µM), most hits filed as inhibitors; Q9NUW8; note: nearly all actives have a fitted effect of over 40% in size
Target sequence (Q9NUW8 whole entry, looked up): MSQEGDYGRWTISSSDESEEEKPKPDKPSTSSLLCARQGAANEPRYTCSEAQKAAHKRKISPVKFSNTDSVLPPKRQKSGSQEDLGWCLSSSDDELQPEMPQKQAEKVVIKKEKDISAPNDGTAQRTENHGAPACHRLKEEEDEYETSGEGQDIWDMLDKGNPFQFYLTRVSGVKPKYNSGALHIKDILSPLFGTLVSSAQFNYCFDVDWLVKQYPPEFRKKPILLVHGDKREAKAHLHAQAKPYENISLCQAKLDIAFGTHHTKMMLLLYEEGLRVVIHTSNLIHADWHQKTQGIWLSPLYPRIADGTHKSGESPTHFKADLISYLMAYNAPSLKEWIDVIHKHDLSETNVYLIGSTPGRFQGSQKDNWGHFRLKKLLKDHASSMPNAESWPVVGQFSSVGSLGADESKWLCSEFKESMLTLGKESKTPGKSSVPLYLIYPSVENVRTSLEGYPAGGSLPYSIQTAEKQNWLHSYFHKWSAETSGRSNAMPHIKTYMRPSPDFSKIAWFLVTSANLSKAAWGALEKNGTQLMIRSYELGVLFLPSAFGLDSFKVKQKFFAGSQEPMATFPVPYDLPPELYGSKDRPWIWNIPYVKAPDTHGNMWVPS
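Steps: enzyme plus compound, 15 min RT; add biotin/phosphotyrosine-FITC oligonucleotide (15 nM final), react 5 min; add donor/acceptor beads (10 ug/ml final), 10 min; read AlphaScreen. Tdp1 at 1 nM final.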
CtBP-E1A inh – CtBP/E1A binding inhibition. AlphaScreen GST-E1A/His-CtBP binding, 1536-well; active compounds read low. activity change, % (test concentration not listed). 0.49% of 340,000 active. AID 651724; in the data active = activity change below about -65%; inconclusive = mostly about -30% to -63%
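In 5 uL wells, 23 nL compound meets equimolar GST-E1A and His-CtBP (5X stock 125 nM each) for 2 h, 37 °C. Beads (5X, 50 ug/mL) then 1 h, 37 °C, dark.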
JMJD2A Tudor – JMJD2A Tudor domain (human) inhibition; O75164; AlphaScreen JMJD2A-Tudor / H3K4me3 peptide binding; Potency, µM (doses to about 114 µM), most hits filed as inhibitors; 4.4% of 390,000 active; AID 504339; note: nearly all actives have a fitted effect of over 50% in size
BAZ2B block – inhibitors of human BAZ2B bromodomain. AID 504333. 4.4% of 360,000 active. AlphaScreen BAZ2B-H3K14Ac peptide displacement. Q9UIF8. Potency, µM (top dose mostly 114 µM), most hits filed as inhibitors; note: nearly all actives have a fitted effect of over 60% in size
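BAZ2B (50 nM) with biotin-H3(5-23)K14Ac peptide (50 nM) in PBS pH 7.4, 0.01% Tween-20, preformed 30 min, then compound 30 min at room temperature; top concentration 110uM. AlphaScreen streptavidin donor/nickel chelate acceptor beads (10 ug/mL final), 20 min dark, signal read.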
12-hLO 8HQ R1 – blocks human 12-lipoxygenase product formation in cuvette; shares compounds with BAZ2B block; purified 12-hLO, cuvette UV 234 nm product formation; Potency, µM, most hits filed as inhibitors; 60% of 35 active;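 active = compounds that slowed 12-hLO product formation enough to yield a measured IC50 potency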
JMJD2E inh-1 – JMJD2E demethylase inhibition by 8HQ compounds. JMJD2E demethylase, FDH-coupled NADH fluorescence. 89% of 130 active. Potency, µM (top dose mostly 57 µM), hits mostly inhibitors. shares compounds with BAZ2B block
ME-1 prolif – reduces ME-1 leukemia cell proliferation | Potency, µM (titrated, usually from 56.1 µM), hits mostly inhibitors | shares compounds with BAZ2B block | ME-1 cell proliferation, ATP luminescence, 48 h | 20% of 140 active
JMJD2E inh-2 – JMJD2E (human) demethylase inhibition, confirmation; Recombinant JMJD2E, FDH-coupled NADH fluorescence (FDH is formaldehyde dehydrogenase); shares compounds with JMJD2A Tudor; 93% of 140 active; Potency, µM (highest dose often 56.8 µM), most hits filed as inhibitors; AID 2677
FDH inh – counter-screen for JMJD2E inhibitors: Pseudomonas putida formaldehyde dehydrogenase; shares compounds with JMJD2A Tudor; FDH enzyme assay, NADH fluorescence kinetic; Potency, µM (series often up to 56.7 µM), hits mostly inhibitors; 10% of 140 active; AID 2680
A number is an active result; - = inactive; ? = inconclusive; . = not tested or not shown; [ ] = another dose, or the depositor's remark. Hits are enriched below; roughly 5.3% of the tested compounds scored in any of these assays. Unless noted, calls come from the whole dose curve; as a rule, active = well fitted curve in the direction sought with a large enough effect; inconclusive = small, poorly fitted or top-dose-only effect, or another doubt; inactive = no such curve, though single readings can be large; an effect the other way counts as inactive or inconclusive.

SMILES	HP1b binding inh	Six1-Eya2 blk	TDP1 inh	CtBP-E1A inh	JMJD2A Tudor	BAZ2B block	ME-1 prolif	others
COc1ccc(O[C@H]2C=C[C@@H](c3ccccc3)O[C@@H]2CO/N=C(\C)CCN2CCCc3nc(C)c(C)cc32)cc1	.	.	-[21 µM]	.	.	.	.
COc1ccccc1/C=C/c1onc(C)c1S(=O)(=O)N1CCC(C(=O)N2CCC(C)CC2)CC1	-	.	-	.	-	-	.
CC(C)(c1cc(Br)c(O)c(Br)c1)c1cc(Br)c(O)c(Br)c1	-	-	-	-	89.1µM	56.2µM	-
CCOc1ccc(CC(=O)Nc2c(C(=O)c3ccccc3)oc3ccc(Cl)cc23)cc1OCC	-	.	-	.	-	-	.
CCNC(=S)N1CCN(Cc2ccc3c(c2)OCO3)CC1	-	-	-	-	-	-	.
Cc1ccc(S(=O)(=O)N(CC(=O)Nc2ccc3c(c2)OCO3)c2ccc(C)c(Cl)c2)cc1	-	.	-[12.3 µM]	.	?	?	.
CCCCN(CC)CCNc1ncnc2onc(-c3ccc(Cl)cc3)c12	-	.	-	.	-	-	.
CC(=O)NCc1cc(Cl)c2cccnc2c1O	.	.	.	.	.	10µM	.	12-hLO 8HQ R1=-;JMJD2E inh-1=20.4µM
Cc1cc(O)c(C=O)c2c1C(=O)Oc1c(COC(=O)/C=C/C(=O)O)c(O)c(C(=O)O)c(C)c1O2	.	.	39.8µM	.	.	.	-
Cc1c(N=C(N)/N=C(\N)Nc2ccccc2)c(=O)n(-c2ccccc2)n1C	-	-	-	-	-	-	.
Cc1cc(=O)cc2oc3cc(N)c(-c4c(C)cc(O)cc4O)c(C)c3nc1-2	.	.	-	.	.	.	-
O=C(O)c1cccnc1C(=O)O	-	?	-	-	0.891µM	6.31µM	-
CCOC(=O)C1CCN(c2c(N3CCN(Cc4ccccc4)CC3)c(=O)c2=O)CC1	-	-	-	-	-	-	.
Cc1cc(CNC(=O)c2cccc([N+](=O)[O-])c2C)c2ccccc2n1	-	-	-	-	-	-	.
COc1ccc(/C=N/NC(=O)CN2CCCC2)cc1	-	-	-	.	-	-	.
O=c1cc2c(=O)oc3cc(O)c(O)oc3c2c(O)c1O	1.58µM	-78.5	?	-	1.41µM	1.78µM	-
CN(C)C1CCN(Cc2cc(COCc3ccccc3)c3cccnc3c2O)C1 (stereo unspecified)	-	.	-	.	32µM	10µM	.	JMJD2E inh-1=11µM;JMJD2E inh-2=7.9µM;FDH inh=-
CO/N=C1\CN(c2nc3c(cc2F)c(=O)c(C(=O)O)cn3C2CC2)CC1CN (stereo unspecified)	.	.	-	.	.	.	?
COc1ccc(S(=O)(=O)N2CCOCC2)cc1N=Nc1sc(N)nc1-c1ccccc1	?	?	-	?	-	?	-
Oc1c(CN2CCCCC2)cc(COCc2ccccc2)c2cccnc12	-	-85	-	-	20µM	6.3µM	.	JMJD2E inh-1=4µM;JMJD2E inh-2=4µM;FDH inh=-
O=C(Nc1sc2c(c1C(=O)NCc1ccccc1)CCCC2)c1cc(=O)c2cc(Cl)ccc2o1	-	.	-	.	-	-	.
CCc1sc(N)nc1-c1ccccc1	-	-	-	-	-	?	-
COc1ccc(-c2cc(-c3ccc4c(c3)NC(=O)CO4)nc3c2COc2ccc(F)cc2-3)cc1	-	.	-	.	-	-	.
CCNC(=S)N(CCc1c(C)[nH]c2ccc(Cl)cc12)Cc1ccco1	-	-	-	-	-	.	.
Brc1ccc(Cn2c(-c3ccc(Br)o3)nc3ccccc32)o1	-	-	-	.	-	12.6µM	?
SMILES	HP1b binding inh	Six1-Eya2 blk	TDP1 inh	CtBP-E1A inh	JMJD2A Tudor	BAZ2B block	ME-1 prolif	others
Cc1ccc(CNC(=O)C2CCN(C(=O)c3ccc(-n4ccc5ccccc54)s3)CC2)cc1	-	.	-	.	-	-	.
O=c1c(O)cccc2cc(O)c(O)c(O)c12	?	?	.	.	0.891µM	0.794µM	?
Cc1cccc(NC(=S)N(CCN(C)C)C(C)c2ccccn2)c1 (stereo unspecified)	-	?	-	?	-	56.2µM	-
O=C(Cn1c(=O)c2cccn2c2ccc(F)cc21)Nc1cccc(F)c1	-	.	-	.	-	-	.
Nc1nc(-c2ccccc2)c(N=Nc2cccnc2)s1	?	-	-	-	-	7.94µM	-
CCc1ccc(C(=O)c2cn(CC(=O)Nc3ccc4c(c3)OCO4)c3ccc(F)cc3c2=O)cc1	-	.	-	.	-	-	.
O=C(CN1CCN(c2ccc(O)cc2)CC1)Nc1cc(S(=O)(=O)N2CCCC2)ccc1Cl	?	?	-	?	?	?	.
O=C(c1ccc(-c2cc(O)c3ncccc3c2)cc1)N1CCNCC1	-	.	-	.	20µM	7.94µM	.	JMJD2E inh-1=15.8µM;JMJD2E inh-2=15.8µM;FDH inh=-
CCn1nccc1C(=O)Nc1ccccc1OC	-	-	.	-	-	-	.
COc1ccc(C=O)cc1COc1ccc([N+](=O)[O-])c(C)c1	-	-	-	-	-	-	.
Cc1ccc(Cl)cc1NC(=S)N(CCN(C)C)C(C)c1ccccn1 (stereo unspecified)	-	?	-	?	-	.	-
O=C(COc1ccccc1)NNC1=NS(=O)(=O)c2ccccc21	-	-	-	-	-	.	.
CCC(=O)NC(C)c1cc(Cl)c2cccnc2c1O (stereo unspecified)	-	.	-	.	79.4µM	31.6µM	.	12-hLO 8HQ R1=50µM;JMJD2E inh-1=28.9µM
CCC(=O)NC(c1cccs1)c1ccc2cccnc2c1O (stereo unspecified)	-	-93.2	-	.	79.4µM	25.1µM	.	12-hLO 8HQ R1=3.4µM;JMJD2E inh-1=10µM;JMJD2E inh-2=10µM;FDH inh=-
CC(=O)NC(C)c1cc(Cl)c2cccnc2c1O (stereo unspecified)	-	.	-	.	79.4µM	35.5µM	.	12-hLO 8HQ R1=-;JMJD2E inh-1=28.9µM
O=C(NC(=S)NNC(=O)c1ccccc1O)c1ccco1	-	-90.6	-	-	35.5µM	?	?
COCc1cc(O)c(O)c(O)c1-c1c(COC)cc(O)c(O)c1O	.	.	.	.	.	.	-
O=C(OCC#CCSc1nnc(-c2cccc3ccccc23)o1)c1ccc(SC(F)(F)F)cc1	.	.	-	.	-	.	.
CCCCCC(=O)Nc1ccc(-c2nnc3n2CCCCC3)cc1	-	-	-	-	-	-	.
CC(C)C(=O)NC(=O)C1CCCN1C(=O)/C=C/c1ccccc1 (stereo unspecified)	.	.	-[21 µM]	.	.	.	.
O=[N+]([O-])c1cc2c(cc1/C=N/n1c(-c3ccccn3)n[nH]c1=S)OCO2	?	-82.7	-	-	3.98µM	7.08µM	?

Screening results (PubChem)
